Compounds with a hit are over-represented: about 1.3% of the library has one in this group of screens.
eLon inh: E. coli protease La inhibition. purified E. coli Lon protease, fluorescence polarization. inhibition, % at 7.94 µM. hit rate 0.42% among 360,000. P0A9M0; in the data active = inhibition above about 13%, passing the limit was not always enough;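 note: 0% = enzyme with probe and DMSO and 100% = no enzyme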
IDE cell inh: inhibits human insulin-degrading enzyme in HEK cells. FAbetaB cleavage, fluorescence polarization. inhibition, % at 5.59 µM. hit rate 0.41% among 320,000. AID 434962;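 active = percent inhibition above the average of all tested compounds plus 3 SD, set per screening campaign, cut at about 16% in these data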;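 note: IDE supplied by intact live HEK cells; FP after avidin binding of uncleaved biotin substrate so inhibition keeps polarization high; 0% = DMSO wells and 100% = 60 µM reference IDE inhibitor Ii1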
IDE cell activ: IDE (human) activation, cell-based; activation, % at 5.96 µM; P14735; HEK cells, FAbeta-B cleavage, fluorescence polarization; 0% vehicle, 100% cell-free pure enzyme wells; hit rate 0.073% among 340,000;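 active = activation above the mean of all tested compounds plus 3 SD, set per screening campaign, cut at about 17% in these data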
Rin1-Abl PPI inh: human Rin1-Abl interaction inhibition | P00519+Q13671 | TR-FRET Rin1/Abl binding, biochemical | inhibition, % at 7.35 µM | hit rate 0.4% among 360,000; in the data active = inhibition above about 5%, passing the limit was not always enough
PKA-R2B act: PKA-R2B complex activation; P22694+P31323; PKA-R2B holoenzyme dissociation, Cy5-IP20 fluorescence polarization; R2B truncated from residue 108, S112A mutant; 0% DMSO only, 100% 113 µM cGMP; activation, % at 11.4 µM; hit rate 0.079% among 340,000; AID 504700;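 active = activation above a cutoff set at the mean over all compounds plus 3 SD, cut at about 18% in these data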;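 note: higher means more holoenzyme dissociation and a rise in polarization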
Target sequence (P31323 whole entry, looked up, other chains not shown, the tested form may be a part): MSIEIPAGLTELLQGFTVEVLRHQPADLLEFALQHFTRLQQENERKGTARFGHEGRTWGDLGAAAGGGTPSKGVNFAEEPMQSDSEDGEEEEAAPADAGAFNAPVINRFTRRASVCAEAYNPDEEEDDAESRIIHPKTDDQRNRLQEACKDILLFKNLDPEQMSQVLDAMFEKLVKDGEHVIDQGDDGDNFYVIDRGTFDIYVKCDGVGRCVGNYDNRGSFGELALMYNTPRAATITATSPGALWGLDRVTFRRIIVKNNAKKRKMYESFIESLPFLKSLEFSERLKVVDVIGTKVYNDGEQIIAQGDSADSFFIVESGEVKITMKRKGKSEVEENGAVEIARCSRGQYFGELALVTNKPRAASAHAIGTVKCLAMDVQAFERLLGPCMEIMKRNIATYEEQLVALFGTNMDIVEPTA
PKA-R1A act: activates the PKA-R1A holoenzyme complex; P00514+P68181; PKA-R1A dissociation, Cy5-IP20 fluorescence polarization; scaled: DMSO 0%, 113 µM cGMP 100%; activation, % at 11.4 µM; hit rate 0.083% among 340,000; AID 504707;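 active = percent activation above the mean of all tested compounds plus 3 SD, cut at about 19% in these data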;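 note: higher means more PKAc released from R1A so a rise in polarization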
Rin1 Abl conf: Rin1-Abl interaction inhibition confirmation | shares compounds with Rin1-Abl PPI inh | TR-FRET Rin1-Abl binding, purified proteins | inhibition, % at 7.35 µM | hit rate 49% among 1,300 | AID 602124
GFP quencher: counter-screen for Rin1-Abl inhibitors: GFP fluorescence quenchers | shares compounds with Rin1-Abl PPI inh | inhibition, % at 6.75 µM | inhibitors/quenchers counterscreen | hit rate 8.5% among 1,300;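 note: ABL1-eGFP fusion protein alone without its partner RIN1-SBP; 0% = protein with vehicle and 100% = wells lacking protein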
* marks the source's active call; other numbers are inactive results. Cut-off read from the data, not from the text of the source, unless noted: active = inhibition above about 6.5%; inactive = the rest.

C1CCC(c2nn3c(-c4n[nH]c5c4CCC5)nnc3s2)CC1 was read as eLon inh 4, IDE cell inh 2, IDE cell activ 1, Rin1-Abl PPI inh 25*, PKA-R2B act 12, PKA-R1A act -6, Rin1 Abl conf 14* and GFP quencher 0.
For Cc1ccc(C(=O)NCCn2cc(SCC(=O)Nc3cc(C)on3)c3ccccc32)cc1 the results were eLon inh 10, IDE cell inh 7, IDE cell activ -1, Rin1-Abl PPI inh 2, PKA-R2B act -13 and PKA-R1A act -3.
O=C(NC1CCCCC1)C1CCN(S(=O)(=O)c2cccc3nsnc23)CC1 was read as eLon inh 1, IDE cell inh 1, IDE cell activ 5, Rin1-Abl PPI inh 1, PKA-R2B act -11 and PKA-R1A act 4.
`N#C/C(=C\c1cc(O)c(O)c(O)c1)C(N)=O` gave eLon inh -18, IDE cell inh 2, IDE cell activ -3, Rin1-Abl PPI inh 49*, PKA-R2B act 2, PKA-R1A act -5, Rin1 Abl conf 49* and GFP quencher 20*.
Screening CC(=O)Nc1cccc(NC(=O)c2cccc3cccnc23)c1 returned eLon inh -2, IDE cell inh 7, IDE cell activ -3, Rin1-Abl PPI inh -3, PKA-R2B act 0 and PKA-R1A act 9.
`CCc1ccccc1NC(=O)CNC(=O)CCc1nc2sc3c(c2c(=O)[nH]1)CCCC3` gave eLon inh -26, IDE cell inh 11, IDE cell activ -5, Rin1-Abl PPI inh 0, PKA-R2B act -8 and PKA-R1A act 1.
For O=c1oc2ccccc2n1CCCCCn1c(=O)oc2ccccc21 the results were eLon inh -11, IDE cell inh 9, IDE cell activ 2, Rin1-Abl PPI inh 4.8*, PKA-R2B act 10, PKA-R1A act -5, Rin1 Abl conf -1 and GFP quencher -1.
`[O-]/C(=C(\C(=S)Nc1cccc2ccccc12)[n+]1ccccc1)c1ccc(Cl)s1` gave eLon inh 6, IDE cell inh 2, IDE cell activ -2, Rin1-Abl PPI inh -3, PKA-R2B act -17 and PKA-R1A act -8.
Screening OC[C@@H]1CN(Cc2ccc(-c3ccccc3)cc2)C[C@H](n2cnc3c(NCc4ccco4)ncnc32)O1 returned eLon inh -3, Rin1-Abl PPI inh 10*, Rin1 Abl conf 6.7* and GFP quencher -1.
Screening C=CC[C@H](CC(=O)N(CCO)Cc1ccccc1)C(=O)N[C@@H](C)COC(=O)[C@H](CC=C)CC(=O)OC(C)(C)C returned eLon inh 1, IDE cell inh 1, IDE cell activ 7, Rin1-Abl PPI inh 1, PKA-R2B act 6 and PKA-R1A act 3.
`COc1ccc(Nc2nnc(SCC(=O)NC3CC3)s2)cc1` gave eLon inh 2, IDE cell inh 1, IDE cell activ 4, Rin1-Abl PPI inh 1, PKA-R2B act -7 and PKA-R1A act -10.
Screening Cc1noc(C)c1NC(=O)Nc1ccc2c(c1)C(=O)N([C@H](C)CO)C[C@H](C)[C@@H](CN(C)S(=O)(=O)c1ccccc1)O2 returned eLon inh -3, IDE cell inh 12, IDE cell activ 1, Rin1-Abl PPI inh 9.2*, PKA-R2B act 0, PKA-R1A act -5, Rin1 Abl conf 0 and GFP quencher 1.
For CC(=O)c1ccc(N(C(=O)c2csnn2)C(C(=O)NC2CCCC2)c2ccccc2)cc1 (stereo unspecified) the results were eLon inh 0, IDE cell inh -2, IDE cell activ -1, Rin1-Abl PPI inh 11*, PKA-R2B act -5, PKA-R1A act 10, Rin1 Abl conf 2 and GFP quencher 0.
`Nc1c(N(Cc2ccccc2)C(=O)CCc2ccccc2)c(=O)[nH]c(=O)n1Cc1ccccc1` gave eLon inh 7, IDE cell inh 1, IDE cell activ 2, Rin1-Abl PPI inh 9.8*, PKA-R2B act 2, PKA-R1A act -1, Rin1 Abl conf -1 and GFP quencher 1.
Screening CCc1oc(C(=O)O)cc1CN(CC)CC returned eLon inh 0, IDE cell inh 4, IDE cell activ 10, Rin1-Abl PPI inh 5, PKA-R2B act 7 and PKA-R1A act -8.

Screening data (PubChem BioAssay)
